Compounds with a hit are over-represented: about 9% of the library has one in this group of screens.
IMPase inh: IMPase inhibition in cells | P97697 | CHO-M1 cells, IP1 accumulation, HTRF TR-FRET ratio | inhibition (IP1 accumulation), % at 46.1 µM | 120,000 tested, under 10 active; active = well fitted curve in the direction sought with a large enough effect in the signal ratio, not every such curve was filed as active; inconclusive = small, poorly fitted or top-dose-only effect, or a change in a side signal; inactive = no such curve, though single readings can be large or run the other way; the % refers to the signal ratio;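 also: cells stimulated with carbachol in lithium chloride buffer; plate controls were DMSO basal wells for no effect and reference inhibitor wells for full effect; higher means more IMPase inhibition seen as more IP1 and lower FRET ratio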
Target sequence (P97697 whole entry, looked up): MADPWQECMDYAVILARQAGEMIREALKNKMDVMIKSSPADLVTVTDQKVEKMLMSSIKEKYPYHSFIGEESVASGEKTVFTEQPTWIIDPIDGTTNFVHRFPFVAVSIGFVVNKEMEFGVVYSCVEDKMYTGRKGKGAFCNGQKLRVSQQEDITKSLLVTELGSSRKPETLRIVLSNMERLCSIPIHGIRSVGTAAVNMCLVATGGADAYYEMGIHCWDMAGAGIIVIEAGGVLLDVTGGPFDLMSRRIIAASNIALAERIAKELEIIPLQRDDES
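CHO-M1 cells (CHO stably expressing M1 receptor), compound up to 46 uM final, stimulated with carbachol (50 uM as added) in buffer with 50mM LiCl, pH 7.4, 30 min at 37C. Cytosolic IP1 read by TR-FRET; AC50 from Hill fits.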
ALDH1A1 block: inhibitors of human aldehyde dehydrogenase 1A1; AID 1030; 220,000 tested, 7.3% active; Purified ALDH1A1, NADH fluorescence, propionaldehyde substrate; P00352; Potency, µM (top dose mostly 75.3 µM), inactives show at the top dose activity, negative = inhibition, most hits filed as inhibitors;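 also: potency is read from the fitted curve at half-maximal effect; plate controls were no enzyme wells and a reference inhibitor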
HPGD block: inhibitors of human 15-hydroxyprostaglandin dehydrogenase (HPGD); 150,000 tested, 4.3% active; purified HPGD, NADH fluorescence kinetic, PGE2 substrate; P15428; Potency, µM, for inactives: top-dose activity change, negative = inhibition, hits mostly inhibitors; also: potency is read from the fitted curve at half-maximal effect
Target sequence (P15428 whole entry, looked up): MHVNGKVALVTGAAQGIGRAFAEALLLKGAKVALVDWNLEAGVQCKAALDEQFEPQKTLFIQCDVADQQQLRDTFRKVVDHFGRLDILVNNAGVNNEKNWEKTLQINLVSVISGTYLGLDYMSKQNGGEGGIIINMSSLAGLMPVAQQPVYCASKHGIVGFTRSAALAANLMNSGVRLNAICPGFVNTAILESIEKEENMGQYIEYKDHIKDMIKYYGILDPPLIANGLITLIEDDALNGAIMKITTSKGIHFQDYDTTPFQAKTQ
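20 nM HPGD preincubated 15 min at room temperature with compound in 50 mM Tris-HCl pH 8, 0.01% Tween 20. Started with 1 mM NAD+ and 30 uM prostaglandin E2; NADH fluorescence (360/450 nm) read 5 times over 30-s intervals, last minus first.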
* marks the source's active call; other numbers are inactive results; ? = inconclusive; . = no result given; [ ] = another dose, or the depositor's remark. Unless noted, calls follow the shape of the dose curve; as a rule, active = well fitted inhibition curve with a large enough effect (not every such curve was filed as active); inconclusive = small, poorly fitted or top-dose-only effect, or another doubt; inactive = no such curve, though single readings can be large or run the other way. Unless noted, % is scaled to controls: 0 for no effect and ±100 for the full control effect.

SMILES	IMPase inh	ALDH1A1 block	HPGD block
CC1=[N+]([O-])C(C)(C)C(c2ccc(Br)cc2)=[N+]1[O-]	.	-4%	-6%
COc1ccc(CNC(=O)C2CCN(S(=O)(=O)c3ccc(C)cc3)CC2)cc1	19	.	.
COc1ccc(OC)c(C2SCCN2S(C)(=O)=O)c1 (stereo not given)	5	-5%	-9%
O=C(O)/C(=C\c1ccc(O)cc1)c1cccc2ccccc12	.	7%[13.5 µM]	1%
CC(C)CSc1n[nH]c(=S)s1	.	0.63µM*	.
CCSc1ccc2nnc(-c3ccc(F)cc3)n2n1	2[1.84 µM]	?	?
CC(C)OCC(O)CSc1ccccn1 (stereo not given)	12	-3%	18µM*
COc1cccc(CN(C(=O)Cn2nnc(-c3ccccc3F)n2)C(C(=O)NC(C)(C)C)c2ccncc2)c1 (stereo not given)	.	24µM*	.
O=C(O)C1CCN(C(=O)Cc2ccccc2)CC1	.	0%	.
CCOCCCNC(=O)C(c1ccccc1)N(Cc1ccc2c(c1)OCO2)C(=O)CNC(C)=O (stereo not given)	0	0%	-8%
O=C(CSc1ccc(-c2cccs2)nn1)N1CCCCC1	-10	?	3.5µM*
O=C1NC(c2ccccc2)C(C(=O)c2cccs2)C(O)(C(F)(F)F)N1 (stereo not given)	-12	?	-1%
CC(C)C1=C[C@@]23CC[C@@H]4[C@](C)(CCC[C@@]4(C)C(=O)O)[C@@H]2C[C@@H]1[C@@H](C(=O)O)[C@@H]3C(=O)O	.	13%[13.5 µM]	-6%
CCCCCN(C(=O)COC(=O)c1ccc(Br)o1)c1c(N)n(CCCC)c(=O)[nH]c1=O	-6	-8%	-13%
C[C@@]12C=CC(=O)C=C1CCC1C3CC(O)[C@@](O)(C(=O)CO)[C@]3(C)CC(O)[C@]12F (stereo not given in full)	.	5%	-6%
O=C(Nc1nc2ccc(Cl)cc2s1)[C@@H]1CCCN1C(=O)c1cccs1	.	25µM*	?
CCCNC(=O)c1c(C)cc(=O)oc1C	-4	-1%	-11%
CN(C(=O)CSc1nnc2ccccn12)C1CCS(=O)(=O)C1 (stereo not given)	-5	-15%	-16%
c1ccc2c(c1)CCN(C1=Nc3cccc4cccc1c34)C2	.	-9%	.
N=C1[C@@H](O)[C@]2(I)c3ccccc3N3C(=N)[C@H](O)[C@@H]4c5ccccc5N1[C@@H]4[C@@H]32	.	-4%[13.5 µM]	4µM*
Cc1cc(C)nc(NS(=O)(=O)c2ccc(Br)s2)c1	11	25µM*	?
CC(C)C(c1nnnn1Cc1ccccc1)N1CCN(Cc2ccc3c(c2)OCO3)CC1 (stereo not given)	4	-13%	-12%
O=C(CSc1nc2ccccc2n1Cc1ccccc1)N/N=C/c1ccco1	7	-1%	-5%
O/N=C1\CCCC\C1=C/c1ccccc1	.	-2%	4.5µM*
Cc1ccccc1OCCCn1c(CO)nc2ccccc21	.	-8%	.
SMILES	IMPase inh	ALDH1A1 block	HPGD block
CC(C)=N/N=C1/NC(=O)C(CC(=O)Nc2cc(Cl)ccc2C)S1 (stereo not given)	.	-9%	-11%
O=S(=O)(NC1CCCCC1Nc1ccc(Cl)cc1)c1ccccc1 (stereo not given)	.	14µM*	-2%
COc1ccc(Br)cc1CNC(=O)CCc1nc(-c2ccccc2F)no1	-1	?	-6%
O=S(=O)(NCC(c1cccnc1)N1CCOCC1)c1ccccc1 (stereo not given)	.	25µM*	.
COc1ccc(OC)c(NC(=O)c2cc(S(=O)(=O)NCc3ccco3)ccc2F)c1	8	22µM*	?
O=C(Nc1nccs1)C12CC3CC(C1)CC(C(=O)Nc1nccs1)(C3)C2	9	-17%	-13%
O=C1NC(=S)S/C1=C\c1ccc(SCc2ccccc2)o1	.	?	18µM*
Clc1ccc(-c2nnc3n2CCCC3)cc1Cl	-10	-5%	32µM*
COc1ccc(NC(=O)CSc2nc3c(c(=O)n2-c2ccccc2OC)SCC3)cc1	-3	11µM*	-5%
COc1cc(C)ccc1S(=O)(=O)N1CCN(C23CC4CC(CC(C4)C2)C3)CC1	9	?	-7%
COC(=O)C(C)Sc1nc2c(c(=O)[nH]c(=O)n2C)n1CCCc1ccccc1 (stereo not given)	-7	?	-30%
O=C(NN=C1CCCCCC1)c1c[nH]c2ccccc12	.	?	-6%
CCOC(=O)/C=C1\NC(C)(C)Cc2cc(OC)c(O)cc21	4	11µM*	35µM*
Cc1ccc(Cn2nnc3c(=O)n(Cc4cc(C)ccc4C)cnc32)cc1	-1	6%	4µM*
CC1(C)CC(=O)c2c(Cc3ccccc3)noc2C1	.	-4%	.
CCN(CC)C(=O)Cc1c(OC)ccc2cc(Br)ccc12	.	-4%	.
COc1ccc(-n2c(Cc3cccn3C)nnc2SCC(=O)Nc2cccc(F)c2)cc1	0	13µM*	-16%
COc1ccc2c(c1)CCN(C(=O)CCl)C2C1C(=O)CCCC1=O (stereo not given)	.	22µM*	-5%
CNC(=S)N1N=C(c2ccc(Br)cc2)CC1c1ccc(Br)cc1 (stereo not given)	-7	2%	-17%
NS(=O)(=O)c1cccc(NC(=O)CN2CCN(Cc3ccc4c(c3)OCO4)CC2)c1	.	13%	-11%
Cc1coc(C)c1C(=O)CC1(O)C(=O)N(CCc2ccccc2)c2ccccc21 (stereo not given)	11	4.5µM*	?
CCCCC(=O)Nc1c(C)cc(C)cc1Cl	-4	-9%	35µM*
O=C(Nc1ccc2c(c1)OCO2)c1ccc(CN2CCOCC2)cc1	9	-1%	1%
O=C(NCc1ccc2c(c1)OCO2)c1ccc(N2CCCCCC2)c([N+](=O)[O-])c1	2	10µM*	14µM*
CCCCN(CCCC)Cc1ccc(C(=O)NNC(=O)Nc2ccc(F)cc2)o1	.	-6%	.
SMILES	IMPase inh	ALDH1A1 block	HPGD block
Cc1ccc(N2C(=N)SCC2=O)cc1Cl	.	?	14µM*
CC1CCCC(C)N1C(=O)COC(=O)C(Cc1ccccc1)NC(=O)c1cccs1 (stereo not given)	6	1%	-16%
CCN(CC)S(=O)(=O)c1cc(NC(=O)CCCOc2ccc(C(C)=O)cc2)ccc1C	9	-1%	-1%
Cc1cc(C)cc(Oc2nc3c(c(=O)n(C)c(=O)n3C)n2Cc2ccc(F)cc2)c1	-4	.	.
CS(=O)(=O)c1ncc(CO)n1Cc1ccccc1	.	4%	.
Nc1nc(-c2ccccc2)c(-c2ccccc2)s1	3	?	-29%
CCOc1cc(C(=O)N/N=C(\C)Cc2ccc(OC)cc2)cc(OCC)c1OCC	.	2%	-10%
CCOC(=O)c1csc(NC(=O)Nc2cccc(Cl)c2)n1	.	6%	-5%
Cc1ccccc1CNC(=O)Nc1cccs1	-7	?	-9%
N#Cc1ccc(NCC(=O)Nc2ccc3c(c2)OCCO3)cc1	.	13µM*	.
COc1ccc(C(=O)NC(=S)Nc2ccc(NC(=O)c3ccco3)cc2)cc1[N+](=O)[O-]	.	-15%	-7%
Cc1ccccc1N1CCN(C(=S)c2ccccc2)CC1	.	1%	-8%
Cc1ccc(/C=C2/NC(=O)N(c3ccccc3)C2=O)o1	1	10µM*	-21%
CCNC(=O)[C@H]1O[C@H](n2cnc3c(N)nc(NCCc4ccc(CCC(=O)O)cc4)nc32)[C@@H](O)[C@@H]1O	-1	?	-12%
CCOc1ccccc1N1C(=O)c2ccc(C(=O)Nc3cccnc3)cc2C1=O	1	-10%	-17%
O=C(N/N=C/c1cccs1)c1cc(-c2ccc3ccccc3c2)n[nH]1	11	12%	-29%
